# Tested on: TDF
# Assay: H1.0 immunofluorescence intensity relative to DMSO (% of DMSO); higher = stronger H1.0 induction, active = 120 or more
# Conditions: concentration: 10 µM; 24 h
# How it was run: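 HCC1569 and TDF cells were seeded at 800 per well in 384-well plates in RPMI with 10% FBS and treated with compounds at 10 µM for 24 h at 37 °C, in triplicate. After fixation in 3.7% formaldehyde, cells were stained with a rabbit anti-H1.0 antibody, an AlexaFluor 647 secondary and DAPI, and six fields per well were imaged at ×10. H1.0 nuclear intensity or cell number is given as percent of the plate control, using the median of replicates, with HCC1569 values smoothed for positional effects.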
# 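Also: TDF is a line of transformed human dermal fibroblasts of mesenchymal origin.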
row,Structure (SMILES),H1.0 immunofluorescence intensity
1,CS(=O)(=O)N1CCN(Cc2cc3nc(-c4cccc5[nH]ncc45)nc(N4CCOCC4)c3s2)CC1,85.3 (inactive)
2,Cc1ncc([N+](=O)[O-])n1CCO [Metronidazole],99.3 (inactive)
3,CS(=O)(=O)Nc1ccc([N+](=O)[O-])cc1Oc1ccccc1 [Nimesulide],94.4 (inactive)
4,c1ccc(-c2cnc(Nc3ccc(OCCN4CCCC4)cc3)s2)cc1 [Flt-3 Inhibitor III],97.1 (inactive)
5,CCCCC=CCCCCCCCCC(=O)O [10(E)-Pentadecenoic acid],110 (inactive)
6,CN(C)CCC=C1c2ccccc2CCc2ccccc21.Cl [Amitriptyline hydrochloride],104 (inactive)
7,COc1ccc(C2Sc3ccccc3N(CCN(C)C)C(=O)C2OC(C)=O)cc1.Cl (centres undefined) [Diltiazem hydrochloride],93 (inactive)
8,O=C(CCCN1CCC(O)(c2cccc(C(F)(F)F)c2)CC1)c1ccc(F)cc1 [Trifluperidol],97.3 (inactive)
9,NS(=O)(=O)c1ccc2c(c1)C1C=CCC1C(c1ccc(Br)cc1)N2 (centres undefined),95.3 (inactive)
10,"CCCCCCCCCC(=O)OCC(CO)OC(=O)CCCCCCCCC (centres undefined) [1,2-Didecanoyl-glycerol (10:0)]",98.3 (inactive)
11,CON=C(C(=O)NC1C(=O)N2C(C(=O)[O-])=C(COC(C)=O)CSC12)c1csc(N)n1.[Na+] (centres undefined) [Cefotaxime sodium],92.3 (inactive)
12,"N[C@H](C(=O)O)c1cc(O)cc(O)c1 [(S)-3,5-Dihydroxyphenylglycine]",96.4 (inactive)
13,CC(C)CCNC(C)C1CCC2C3CC=C4CC(O)CCC4(C)C3CCC12C (centres undefined) [22-Azacholesterol],104 (inactive)
14,CC(=O)Nc1ccc(NC(=S)NC(=O)c2ccc(C(C)(C)C)cc2)cc1 [p53 Activator (Tenovin-1)],104 (inactive)
15,CCC1(O)CC2CN(CCc3c([nH]c4ccccc34)C(C(=O)OC)(c3cc4c(cc3OC)N(C)C3C(O)(C(=O)OC)C(OC(C)=O)C5(CC)C=CCN6CCC43C65)C2)C1 (centres undefined) [Vinblastine],161 (active)
16,CC(C)(O)c1ccccc1CCC(SCC1(CC(=O)O)CC1)c1cccc(C=Cc2ccc3ccc(Cl)cc3n2)c1 (centres undefined) [Montelukast],94.7 (inactive)
17,CC(C)=CCCC(C)=CCCC(C)=CCSCC(=O)O [Farnesylthoiacetic acid],97.7 (inactive)
18,CC(=O)NNC(=O)N1Cc2ccccc2Oc2ccc(Cl)cc21,91 (inactive)
19,CCCc1nc2c(C)cc(-c3nc4ccccc4n3C)cc2n1Cc1ccc(-c2ccccc2C(=O)O)cc1 [Telmisartan],101 (inactive)
20,N[C@@H](Cc1c[nH]c2ccc(O)cc12)C(=O)O [5-Hydroxy-L-tryptophan],93 (inactive)
21,O=C(C=Cc1ccc(O)c(O)c1)c1ccc(O)cc1O [Butein],94.3 (inactive)
22,COc1cc(C=C(C#N)C(=O)c2ccc(O)c(O)c2)cc(I)c1O [I-OMe-Tyrphostin AG 538],102 (inactive)
23,C=Cc1c(C)c2cc3[nH]c(cc4nc(cc5nc(cc1[nH]2)C(C)=C5CCC(=O)O)C(CCC(=O)O)=C4C)c(C)c3C=C [Protoporphyrin IX disodium],100 (inactive)
24,Cc1ccc(C(=CCN2CCCC2)c2ccccn2)cc1.Cl [Triprolidine hydrochloride],97.5 (inactive)
25,N#CC(=Cc1ccc(O)c(O)c1)C(=O)NCCCNC(=O)C(C#N)=Cc1ccc(O)c(O)c1 [Tyrphostin AG 537],94 (inactive)
26,CCCCCCCCC(O)C=CC=CC=CC(O)CCCC(=O)O (centres undefined) [Leukotriene B3],98.7 (inactive)
27,CC1C(=O)CCC2C1(C)CCC1C2(C)CCC2(C)C3CC(C)(C)CCC3(C)CCC12C (centres undefined) [Friedelin],96.1 (inactive)
28,CCOC(=O)[C@H](CCc1ccccc1)N[C@@H](C)C(=O)N1C(=O)N(C)C[C@H]1C(=O)O.Cl,100 (inactive)
29,"Brc1c(Br)c(Br)c2[nH]cnc2c1Br [4,5,6,7-tetrabromo-1H-benzimidazole]",111 (inactive)

# From the supplement of paper PMC7156485
